Assay results as given in PubChem BioAssay (NCATS).
Where “and” joins values, the source holds several entries; their conditions need not be identical. Equal values may be shown once. Records with an inconclusive call do not appear. Where a call stands in place of a potency, no number is given. Unmarked numbers belong to inactive results. Calls of active or inactive are those of the source. Calls follow the shape of the dose curve; as a rule, active = well fitted curve in the direction sought with a large enough effect; inconclusive = small, poorly fitted or top-dose-only effect, or another doubt; inactive = no such curve, though single readings can be large; an effect the other way counts as inactive or inconclusive.

Tests used:
[1] = Primary qHTS for inhibitors of nuclear receptor binding SET domain protein 2 (NSD2) in an RCH-ACV wild type WT cells (2C) (AID 1645877); also: nearly all actives have a fitted effect of over 70% in size; also: potency is read from the fitted curve at half-maximal effect
[2] = molecular target: Glutathione peroxidase 1 (Homo sapiens) (UniProt P07203); test: Primary qHTS Assay for Inhibitors of Recombinant Selenoprotein Glutathione Peroxidase 1 (GPX1) (AID 1845191); also: nearly all actives have a fitted effect of over 65% in size
Outline: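 GR-coupled assay: compounds preincubated 30 min at room temperature with GPX1, then reaction started with CHP; final 10 nM GPX1, 1 mM GSH, 0.5 mM CHP, 0.5 mM NADPH, 100 nM GR, 0.01% BSA, pH 7.5 Tris buffer. NADPH fluorescence (340/450 nm) read at 0 and 15 min.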

[3] = molecular target: Phospholipid hydroperoxide glutathione peroxidase GPX4 (Homo sapiens) (UniProt P36969); test: Primary qHTS Assay for Inhibitors of Recombinant Selenoprotein Glutathione Peroxidase 4 (GPX4) (AID 1845192); also: nearly all actives have a fitted effect of over 65% in size
Outline: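 GR-coupled assay: recombinant GPX4 preincubated 30 min with compound at room temperature; final 200 nM GPX4, 1 mM GSH, 0.5 mM cumene hydroperoxide, 0.5 mM NADPH, 100 nM GR, 0.01% BSA, pH 7.5 Tris. NADPH fluorescence (340/450 nm) read at 0 and 15 min.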

[4] = NCATS anti-infectives library activity on HEK293 viability as a counter-qHTS vs the C. elegans viability qHTS (AID 1745854);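 also: HEK293 cells exposed to compounds for 24 hr before the viability read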
Outline: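 Cytotoxicity in human HEK293 cells is measured by ATP-dependent CellTiter-Glo luminescence following a 24 hr incubation with titrated library compounds at 37C. Top final concentration is 41.7 uM.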

Chain of Phospholipid hydroperoxide glutathione peroxidase GPX4 (Homo sapiens) (P36969 whole entry, looked up): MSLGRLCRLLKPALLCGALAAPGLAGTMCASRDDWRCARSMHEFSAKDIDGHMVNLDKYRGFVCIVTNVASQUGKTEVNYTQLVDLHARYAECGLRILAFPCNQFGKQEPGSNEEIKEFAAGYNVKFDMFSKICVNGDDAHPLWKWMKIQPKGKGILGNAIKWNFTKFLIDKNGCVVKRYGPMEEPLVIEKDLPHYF
Chain of Glutathione peroxidase 1 (Homo sapiens) (P07203 whole entry, looked up): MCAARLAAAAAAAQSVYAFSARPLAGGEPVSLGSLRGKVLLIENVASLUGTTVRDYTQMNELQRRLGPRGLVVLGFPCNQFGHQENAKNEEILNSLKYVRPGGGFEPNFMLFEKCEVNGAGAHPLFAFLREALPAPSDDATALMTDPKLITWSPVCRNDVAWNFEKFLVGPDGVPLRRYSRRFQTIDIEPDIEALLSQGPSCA

| Compound | Potency [1] | Potency [2] | Potency [3] | activity change, negative = cell killing [1] | outcome [4] |
| --- | --- | --- | --- | --- | --- |
| CC(=O)O[C@H]1C[C@@H](OC(C)=O)C(C)(C)C2C[C@@H](O)[C@]3(C)C(CC[C@@]4(C)[C@H](C5=CC(=O)OC5O)C[C@H]5O[C@]543)[C@]21C (stereo not given in full) | inactive | inactive | – | – | – |
| C[C@H]1C(=O)O[C@H]2[C@H](O)[C@]34C5OC(=O)[C@]3(O[C@@H]3OC(=O)[C@H](O)C34[C@H](C(C)(C)C)[C@H]5O)C12O (stereo not given in full) | inactive | inactive | inactive | – | – |
| Cc1c(Cl)cccc1S(=O)(=O)Nc1nc(CC(=O)N2CCN(C)CC2)cs1 | inactive | inactive | inactive | – | – |
| O=C(N1CCOCC1)N1CCN(c2ccc(Cl)cc2)CC1 | inactive | inactive | inactive | – | – |
| C/C=C(\C)C(=O)OC1C(C)OC(OC2C(C)OC(OC3CCC4(C)C(=CCC5C4CCC4(C)C(C(C)OC6OC(COC7OC(CO)C(O)C(O)C7O)C(O)C(O)C6O)CCC54O)C3)CC2OC)C(O)C1OC (stereo not given) | – | inactive | inactive | -10% [at 9.23 µM] | – |
| C1=C2CCCN[C@H]2[C@@H]2C[C@H]1[C@H]1CCCCN1C2 | inactive | inactive | inactive | – | inactive |
| CC(=O)OC1CC(O)C2(C)C(CC(OC(C)=O)C3(C)C2CCC2(C)C(c4ccoc4)C(=O)C4OC423)C1(C)C (stereo not given) | inactive | inactive | – | – | – |
| COC(=O)[C@@]12C(=O)C(C)C(=O)[C@]1(C)C(C)=C[C@H]1[C@]3(C=O)CC[C@H](OC(C)=O)C(C)(C)[C@H]3CC[C@@]12C (stereo not given in full) | inactive | inactive | inactive | – | – |
| CCOc1ccccc1-n1c(C(C)N2CCN(C(=O)COc3ccc(Cl)cc3)CC2)nc2ccccc2c1=O (stereo not given) | 365 nM (active) and 372 nM (active) | inactive | – | – | – |
